ALR H2O2 inh: inhibitors of human ALR sulfhydryl oxidase, primary screen, biochemical, H2O2 detection, HRP-luminol luminescence, single point; inhibition, % (no concentration beside the values); AID 485317, 2010; purified ALR, DTT oxidation; actives 3.8% (n = 290,000);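 active = mean replicate inhibition above about 79%, with every replicate also reaching it, limit read from the data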
Target sequence (P55789 whole entry, looked up): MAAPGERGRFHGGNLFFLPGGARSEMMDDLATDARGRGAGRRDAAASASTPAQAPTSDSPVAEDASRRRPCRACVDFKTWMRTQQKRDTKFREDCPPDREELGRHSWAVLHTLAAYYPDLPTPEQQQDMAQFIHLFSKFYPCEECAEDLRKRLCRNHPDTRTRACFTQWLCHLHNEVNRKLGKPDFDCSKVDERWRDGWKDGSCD
APOBEC3A inh: APOBEC3A ssDNA deaminase inhibitors, primary screen, selectivity assay for APOBEC3G inhibitor project, biochemical, FAM/TAMRA oligo cleavage fluorescence | DNA dC->dU-editing enzyme APOBEC-3A (Homo sapiens), P31941 | recombinant A3A, FAM/TAMRA ssDNA deamination fluorescence | inhibition, % at 20 µM | actives 0.41% (n = 330,000);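 active = at least 40% inhibition at 20 µM here, with at most 30% in a related deaminase screen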;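 also: plate controls were A3A with DMSO for no effect and wells lacking A3A enzyme for full effect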
CR mimetic SO: reduction of superoxide in aged yeast, primary screen, HTS. S. cerevisiae aged cells, superoxide DHE fluorescence; hits give low values. superoxide response (% of plate mean), % at 10 µM. actives 0.18% (n = 330,000). AID 2690, 2010;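 active = superoxide response under a set limit, about three screen SD below normal, cut at about 65% in these data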;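 also: yeast aged for seven days with compound at 30 °C before DHE staining; 100% = average MFI of all compound-treated wells on the plate with controls excluded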
M18AAP inhibitor: PfM18AAP inhibitors, malaria aminopeptidase, primary screen, biochemical, QFRET, recombinant enzyme; M18 aspartyl aminopeptidase (Plasmodium falciparum 3D7); H-Glu-NHMec fluorogenic cleavage; inhibition, % at 7.35 µM; actives 1.2% (n = 290,000); AID 1822, 2009;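 active = inhibition above the campaign mean inhibition over all tested compounds plus 3 SD, cut at about 28% in these data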;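 also: 0% = plate median of test compound wells and 100% = 2 mM ZnCl2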
NRP1-CendR mod: modulators of CendR peptide binding to NRP-1, primary screen, biochemical, fluorescence polarization, uHTS | Neuropilin-1 (Homo sapiens), O14786 | FAM-RPARPAR peptide binding to NRP-1 | inhibition, % at 25 µM | actives 0.85% (n = 360,000);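 active = inhibition or corrected inhibition above about 18%, plus a signal ratio from 0.5 to 1.5, limit read from the data, passing the limit was not always enough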
APOBEC3G inh: APOBEC3G DNA deaminase inhibitors, primary screen, biochemical, fluorescence, single-stranded DNA substrate, uHTS; DNA dC->dU-editing enzyme APOBEC-3G (Homo sapiens), Q9HC16; recombinant A3G, ssDNA deamination FAM/TAMRA fluorescence; inhibition, % at 20 µM; actives 0.28% (n = 330,000);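 active = inhibition of at least 40% at 20 µM, with no more than 30% in the related APOBEC3A deaminase screen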;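 also: plate controls were DMSO wells with A3G for no effect and wells lacking A3G enzyme for full effect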
Target sequence (Q9HC16 whole entry, looked up): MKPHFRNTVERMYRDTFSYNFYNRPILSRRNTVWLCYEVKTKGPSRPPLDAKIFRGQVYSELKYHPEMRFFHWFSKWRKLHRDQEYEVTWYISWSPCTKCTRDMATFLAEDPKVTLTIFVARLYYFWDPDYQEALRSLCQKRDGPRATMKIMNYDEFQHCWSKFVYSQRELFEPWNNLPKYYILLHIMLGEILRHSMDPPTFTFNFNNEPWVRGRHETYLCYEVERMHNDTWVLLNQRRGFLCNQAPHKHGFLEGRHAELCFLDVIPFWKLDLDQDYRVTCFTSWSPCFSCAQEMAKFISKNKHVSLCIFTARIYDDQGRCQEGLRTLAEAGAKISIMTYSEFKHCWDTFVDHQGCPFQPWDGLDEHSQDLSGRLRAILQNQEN
Starred values were filed as active, the others as inactive; . = not tested or not shown. An excerpt weighted towards active compounds, which were near 5.2% of everything screened.

SMILES	ALR H2O2 inh	APOBEC3A inh	CR mimetic SO	M18AAP inhibitor	NRP1-CendR mod	APOBEC3G inh
COc1ccc(NC2CCCN(C(=O)CCC3=NNC(=O)CC3)C2)cc1 (stereo not drawn)	87*	-1	96	1	3	-2
O=S(=O)(NCCCN1CCN(c2ccccc2F)CC1)c1cccc2cccnc12	95*	1	92	-7	6	-6
CCCCN(C)Cc1c(C)[nH]c2c(ccc3ccccc32)c1=O	-14	-1	95	1	2	13
CC(c1ccccc1)n1c(-c2cccs2)nc2c(c(=O)c3ccccc3n2C)c1=O (stereo not drawn)	0	2	101	-6	-1	-1
CC(=O)Cc1nsc(NC(=O)c2ccc(COc3ccccc3)o2)n1	98*	1	102	-6	-3	0
COc1ccc(OC)c(-c2csc(NC(=O)CSCc3c(C)noc3C)n2)c1	98*	9	100	.	-8	-7
Cc1ccc(C)c(C(=O)CSc2nc(N)cc(=O)[nH]2)c1	-1	-5	102	-5	0	0
Cc1ccc(/C=C2/C(=N)N3N=C(CC(=O)N4CCCC4)SC3=NC2=O)o1	11	0	90	0	-9	2
CCOCCOC(=O)C1=C(C)NC2=C(C(=O)CC(c3cccs3)C2)C1c1ccsc1 (stereo not drawn)	-6	3	108	-12	-4	-2
O=C(NCc1ccccc1)c1cccc(S(=O)(=O)NCc2ccccc2)c1	-6	1	117	2	11	1
COc1cc(/C=N/NC(=O)c2ccncc2)ccc1OC(C)=O	27	-5	104	14	4	-7
O=C(CSc1nc(O)cc(=O)n1-c1ccccc1)c1ccc(Br)cc1	98*	4	91	-5	-10	-4
CC(CCc1ccccc1)NC(=O)C1CC1 (stereo not drawn)	0	-4	114	.	-9	-10
Cc1ccc(CN2CCSc3ccc(C(=O)NC4CCN(Cc5ccccc5)CC4)cc32)cc1	27	0	79	-18	-3	-2
CS(=O)(=O)N(CC(=O)NCc1ccccn1)Cc1ccc(Cl)cc1	99*	4	101	-4	-6	0
CC(=O)Nc1ccc(C(=O)N2CCCCC2c2cc(C(=O)Nc3ccccc3Cl)no2)cc1 (stereo not drawn)	.	.	.	.	24*	.
O=C(CC1SC(=O)N(c2ccccc2)C1=O)Nc1ccccc1 (stereo not drawn)	98*	5	129	3	3	0
Cc1cc(NC(=O)c2cccs2)n(-c2ccccc2)n1	86*	-2	101	-5	-5	-5
COc1cccc(-c2nc(CS(=O)(=O)CC(=O)NCCCN3CCOCC3)c(C)o2)c1	99*	0	79	-10	5	-4
O=C1c2ccccc2C(=O)N1CC(O)COCc1ccccc1 (stereo not drawn)	-6	-4	90	-5	-13	-7
CCOC(=O)C1CCN(S(=O)(=O)c2ccc3c(c2)CCN3C(C)=O)CC1	1	-1	91	0	9	-8
COCCNc1c(-c2ccc(OC)cc2)nc2ccc(Cl)cn12	99*	0	106	2	3	0
COc1ccc2[nH]c(=O)c(C(c3nnnn3CC3CCCO3)N3CCCCC3)cc2c1 (stereo not drawn)	-46	-2	124	-1	26*	-6
COc1cc(C(=O)Nc2cc(C)ccc2C)ccc1OCc1c(C)noc1C	.	-5	100	.	7	-8
CCN(CC)S(=O)(=O)c1ccc(N2CCCCC2)c(NC(=O)/C(C#N)=C/c2ccc(OC)cc2)c1	-5	-1	108	0	-36	-2
SMILES	ALR H2O2 inh	APOBEC3A inh	CR mimetic SO	M18AAP inhibitor	NRP1-CendR mod	APOBEC3G inh
CCn1c(C)c(C(C)=O)c(N2CCN(c3ccccc3)CC2)nc1=S	97*	0	89	15	-50	-6
Cc1cccc(C2=NNC(=O)C(c3ccc(Cl)cc3)C2)c1 (stereo not drawn)	3	-1	109	5	25*	-2
CC1(c2ccccc2)CC(C)(C)n2c(O)c(C3=NC(=S)NC3=O)c3cccc1c32 (stereo not drawn)	-7	2	88	4	26*	-3
CCN(CC)S(=O)(=O)c1cccc(C(=O)OCC(=O)NCCN2C(=O)CSC2=O)c1	.	1	107	.	4	-7
O=C(NCC(c1cccnc1)N1CCN(c2ccccc2)CC1)c1ccco1 (stereo not drawn)	99*	-1	101	0	2	-2
O=C(Cc1ccccc1)NCc1n[nH]c(=S)n1-c1ccccc1	4	-3	99	18	0	-1
CSc1ccccc1C(=O)N1CCC(CCC(=O)NCc2ccc(F)cc2)CC1	0	-6	88	2	31*	-5
O=c1c2ccccc2nc2n1CCCCC2	4	5	102	0	-23	0
CC1CCN(C(=O)COC(=O)COc2ccccc2C#N)CC1	-3	0	101	.	1	-2
COCC(=O)N(Cc1cc2cc(C)ccc2[nH]c1=O)c1cccc(C)c1C	82*	0	99	-4	-2	-5
O=C(NCCCN1CCOCC1)c1cn(-c2ccccc2)nc1-c1cccs1	.	1	96	3	-1	2
CC12CCC(C)(c3nc4ccccc4nc31)C2(C)C	2	1	105	-5	2	-3
COc1ccc(C2=NN3C(=O)c4c(ccc(OC)c4OC)C3C2)cc1 (stereo not drawn)	10	-2	102	-5	-3	1
COc1ccc(N2CCN(C(=O)CSc3nnc(-c4cccnc4)n3-c3ccc(F)cc3)CC2)cc1	.	-4	93	5	7	-3
COc1ccc(NC(=O)c2oc3ccccc3c2NC(=O)C2CC2)cc1OC	-31	3	103	8	30*	-6
NC(N)=NCC(O)CN(c1ccccc1)c1ccccc1 (stereo not drawn)	99*	-4	105	16	-11	-11
CCOc1ccc(/C=N/Nc2ccccn2)cc1OC	86*	-2	90	0	-9	-14
CC(C)C(NC(=O)CSCc1ccc([N+](=O)[O-])cc1)C(C)C	98*	-1	101	2	-1	-7
O=C1/C(=C\c2ccco2)CCC/C1=C\c1ccco1	33	87*	106	22	16	-4
O=C(Nc1cccn(Cc2c(F)cccc2Cl)c1=O)NC1CCCCC1	.	-1	77	28*	-23	-4

Source: PubChem (several laboratories)
